In PubChem BioAssay (EPA / NIEHS) one finds outcome and AC50 data, which are given here for 21 compounds.

Active and inactive are the calls of the source. How the source made its calls: active means hit-call score of the fitted dose curve at least 0.9, where 1 is the maximum; inactive means score below 0.9.

The target in experiment [1] is Paired box protein Pax-6 (Homo sapiens) (UniProt P26367). Description: ATG_Pax6_CIS: Attagene CIS-FACTORIAL HepG2 Assay for human Paired Box 6 (PAX6) (AID 2282956). As to conditions: HepG2 CIS-FACTORIAL PAX6 reporter transcription, RNA readout; actives raise or lower the signal. An outline of the steps: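 DMSO-referenced bidirectional fits of reporter mRNA fluorescence; HepG2 with transient cis-promoter MRTUs, 24 h post-dose, RT-PCR plus capillary electrophoresis detection.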

Experiment [2] in a line: ATG_PXRE_CIS: Attagene CIS-FACTORIAL HepG2 Assay for human Pregnane X Receptor Element (PXRE) (AID 2282957). Particulars: HepG2 Attagene CIS-FACTORIAL PXRE reporter, mRNA; actives raise or lower the signal. The method, boiled down:
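Endogenous transcription factor activity in HepG2 was gauged through induction of reporter mRNA driven by a cis-regulating promoter element, sampled 24 h post-treatment. Activity was fitted in both directions against DMSO negative control.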

A short description of experiment [3]: ATG_PPRE_CIS: Attagene CIS-FACTORIAL HepG2 Assay for human Peroxisome Proliferator-activated Response Element (PPRE) (AID 2282958). Particulars: HepG2 PPRE cis-element reporter, Attagene transcription factor profiling; actives raise or lower the signal. An outline of the steps:
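Endogenous PPRE-driven transcription is measured in HepG2 cells carrying transfected multi-reporter constructs. Reporter transcripts are quantified by RT-PCR, HpaI digestion and capillary electrophoresis 24 h after dosing. DMSO baseline, bidirectional fit.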

Experiment [4] in a line: ATG_RORE_CIS: Attagene CIS-FACTORIAL HepG2 Assay for human RAR-related Orphan Receptor Element (RORE) (AID 2282959). Particulars: HepG2 Attagene cis-factorial RORE reporter, mRNA; actives raise or lower the signal. The method, boiled down:
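RORE reporter transcripts reflecting endogenous factor activity were read after 24 h compound exposure of transfected HepG2 cells, using reverse transcription, PCR, fluorescent labelling and capillary electrophoresis sizing. Gain or loss fitted against DMSO.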

Experiment [5] is described as follows: ATG_Sox_CIS: Attagene CIS-FACTORIAL HepG2 Assay for human SRY-box transcription factor (SOX) (AID 2282960). As to conditions: HepG2 Attagene cis-factorial SOX reporter, mRNA; actives raise or lower the signal. An outline of the steps: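 Reporter transcripts, measured by RT-PCR and capillary electrophoresis of labelled fragments, report endogenous SOX transcription factor activity. Transiently transfected human HepG2 cells receive chemical for 24 h; changes in either direction are fitted relative to DMSO.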

Experiment [6] addresses Transcription factor Sp1 (Homo sapiens) (UniProt P08047). As to the kind of experiment: ATG_Sp1_CIS: Attagene CIS-FACTORIAL HepG2 Assay for human Specificity Protein 1 (Sp1) (AID 2282961). As to conditions: HepG2 Sp1 cis-reporter transcription, actives raise or lower the signal. An outline of the steps: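 Read-out is reporter transcript level, measured by RT-PCR and fluorescent capillary electrophoresis after 24 h chemical treatment. System: transiently transfected HepG2 cells reporting endogenous transcription factor activity; gain or loss fitted against DMSO baseline.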

Experiment [7] in a line: ATG_SREBP_CIS: Attagene CIS-FACTORIAL HepG2 Assay for human Sterol Regulatory Element Binding (SREBP) (AID 2282962). As to conditions: HepG2 Attagene cis-factorial SREBP reporter, mRNA; actives raise or lower the signal. The method, boiled down: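 In this cis-format assay, HepG2 liver cells express reporters controlled by promoter elements responsive to native transcription factors. Exposure lasts 24 h; reporter mRNA fluorescence from capillary electrophoresis gives the signal, fitted bidirectionally against DMSO.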

For experiment [8], the target named is Signal transducer and activator of transcription 3 (Homo sapiens) (UniProt P40763). As to the kind of experiment: ATG_STAT3_CIS: Attagene CIS-FACTORIAL HepG2 Assay for human Signal Transducer and Activator of Transcription 3 (STAT3) (AID 2282963). Particulars: HepG2, Attagene cis-factorial STAT3 reporter transcription; actives raise or lower the signal. An outline of the steps: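 Uses human liver HepG2 transiently carrying cis-regulated reporter transcription units. Following 24 h dosing, reporter mRNA induction was detected by RT-PCR and capillary electrophoresis, analysed bidirectionally versus DMSO.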

Experiment [9] in a line: ATG_TA_CIS: Attagene CIS-FACTORIAL HepG2 Assay for human TA Basal Promoter (AID 2282964). Particulars: HepG2 Attagene CIS-factorial TA basal promoter reporter; actives raise or lower the signal. An outline of the steps: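 Background-control readout: TA basal promoter reporter mRNA, fitted in both directions relative to DMSO. Measured by RT-PCR and capillary electrophoresis 24 hours after treating HepG2 human liver cells transiently carrying multiplexed cis-regulated reporter constructs.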

Experiment [10] is described as follows: ATG_TCF_b_cat_CIS: Attagene CIS-FACTORIAL HepG2 Assay for human T-Cell-Factor with beta-catenin (TCF/b-cat) (AID 2282965). Particulars: HepG2 TCF/beta-catenin cis-reporter transcription, actives raise or lower the signal. The method, boiled down: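 In this cis-format system, transfected HepG2 cells report endogenous transcription factor activity. Readout after 24 h exposure is reporter transcript abundance from RT-PCR and capillary electrophoresis, analysed for gain or loss of signal versus DMSO.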

Transcription factor Sp1 (Homo sapiens), sequence (P08047 whole entry, looked up): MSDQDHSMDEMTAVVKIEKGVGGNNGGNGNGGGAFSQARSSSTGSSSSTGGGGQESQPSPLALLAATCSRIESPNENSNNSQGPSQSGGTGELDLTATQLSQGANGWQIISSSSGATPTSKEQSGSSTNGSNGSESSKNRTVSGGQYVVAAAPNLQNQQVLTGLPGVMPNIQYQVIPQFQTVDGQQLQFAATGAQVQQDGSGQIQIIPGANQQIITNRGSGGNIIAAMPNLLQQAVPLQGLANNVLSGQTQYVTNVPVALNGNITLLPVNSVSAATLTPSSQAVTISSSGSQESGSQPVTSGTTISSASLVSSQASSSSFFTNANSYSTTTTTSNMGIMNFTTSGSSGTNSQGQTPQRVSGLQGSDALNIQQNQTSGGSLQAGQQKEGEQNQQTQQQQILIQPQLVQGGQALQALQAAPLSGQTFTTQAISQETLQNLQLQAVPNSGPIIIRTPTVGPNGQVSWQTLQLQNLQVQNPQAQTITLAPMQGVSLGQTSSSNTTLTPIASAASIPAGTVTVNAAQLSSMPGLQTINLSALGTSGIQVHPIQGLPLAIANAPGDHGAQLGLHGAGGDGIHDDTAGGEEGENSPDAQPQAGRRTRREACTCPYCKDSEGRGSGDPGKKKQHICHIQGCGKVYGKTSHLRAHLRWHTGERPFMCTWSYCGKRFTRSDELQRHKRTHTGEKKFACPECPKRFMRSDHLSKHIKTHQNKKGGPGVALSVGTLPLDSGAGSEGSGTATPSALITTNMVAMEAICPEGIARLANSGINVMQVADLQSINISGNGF
Paired box protein Pax-6 (Homo sapiens), sequence (P26367 whole entry, looked up): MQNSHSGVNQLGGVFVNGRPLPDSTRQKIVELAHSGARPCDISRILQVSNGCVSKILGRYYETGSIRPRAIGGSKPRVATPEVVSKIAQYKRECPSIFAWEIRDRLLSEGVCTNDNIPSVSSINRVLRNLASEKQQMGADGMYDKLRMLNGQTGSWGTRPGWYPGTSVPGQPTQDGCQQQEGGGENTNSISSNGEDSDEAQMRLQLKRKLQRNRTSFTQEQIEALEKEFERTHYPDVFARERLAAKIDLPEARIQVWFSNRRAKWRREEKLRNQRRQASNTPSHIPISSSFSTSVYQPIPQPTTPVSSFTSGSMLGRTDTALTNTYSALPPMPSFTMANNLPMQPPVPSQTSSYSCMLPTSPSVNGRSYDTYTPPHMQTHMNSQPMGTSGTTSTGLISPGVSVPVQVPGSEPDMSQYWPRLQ
Signal transducer and activator of transcription 3 (Homo sapiens), sequence (P40763 whole entry, looked up): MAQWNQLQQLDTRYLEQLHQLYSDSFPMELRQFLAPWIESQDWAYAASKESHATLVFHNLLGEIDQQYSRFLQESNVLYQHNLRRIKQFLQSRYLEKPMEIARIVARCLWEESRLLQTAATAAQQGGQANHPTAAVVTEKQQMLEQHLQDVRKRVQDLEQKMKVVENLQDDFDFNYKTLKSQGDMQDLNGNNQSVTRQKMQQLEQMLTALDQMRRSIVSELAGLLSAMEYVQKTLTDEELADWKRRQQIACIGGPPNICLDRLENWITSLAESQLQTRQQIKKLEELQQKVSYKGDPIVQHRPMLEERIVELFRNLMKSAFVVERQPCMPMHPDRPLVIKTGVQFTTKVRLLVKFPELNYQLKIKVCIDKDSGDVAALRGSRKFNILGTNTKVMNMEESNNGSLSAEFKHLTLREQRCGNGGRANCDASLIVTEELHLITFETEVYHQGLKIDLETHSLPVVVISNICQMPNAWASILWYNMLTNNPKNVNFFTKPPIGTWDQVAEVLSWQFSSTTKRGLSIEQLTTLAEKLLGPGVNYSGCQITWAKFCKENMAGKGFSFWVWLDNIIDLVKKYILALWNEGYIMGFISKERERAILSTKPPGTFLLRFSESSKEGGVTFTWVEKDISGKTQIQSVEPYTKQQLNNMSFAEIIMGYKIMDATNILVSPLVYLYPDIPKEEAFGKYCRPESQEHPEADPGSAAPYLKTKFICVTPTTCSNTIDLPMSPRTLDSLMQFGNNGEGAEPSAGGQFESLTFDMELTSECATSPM

In general, AC50 refers to the midpoint of the concentration-response curve, whichever way the signal moves. As to `CCCCC(CC)COP(=O)(OCC(CC)CCCC)OCC(CC)CCCC` (stereo not drawn), the compound was called inactive in experiment [1], in experiment [3], in [4], in [5], in experiment [6] and in experiment [7]. For the same compound, the compound was called inactive in [8] and in experiment [9]. Also, in experiment [2], the AC50 is 0.339 µM (active).

In the case of `Oc1ccc(O)cc1`, the result in experiment [1], in experiment [2], in experiment [4], in experiment [5], in experiment [7] and in [8] was inactive. Besides, the call in experiment [9] was inactive. Moreover, the AC50 in experiment [3] is 62.5 µM (active); in experiment [6] it was 29.1 µM (active).

On to `CCCCCCC(CCCCCCCCCCC(=O)OCC(COC(C)=O)OC(C)=O)OC(C)=O` (stereo not drawn), for which the outcome in [1], in experiment [4], in [5], in experiment [6], in experiment [7] and in experiment [8] was inactive. Besides, the compound was classed as inactive in [9]. In addition, the half-maximal activity concentration (AC50) in experiment [2] was 50 µM (active); in experiment [3], 39.6 µM (active).

For the compound `O=C1c2c(O)cccc2Cc2cccc(O)c21`, the result in experiment [1], in experiment [2], in experiment [3], in experiment [4], in experiment [5] and in experiment [6] was inactive. For the same compound, the compound was classed as inactive in [7], in [8] and in experiment [9].

With `Cc1cc(SC2=C(O)C[C@@](CCc3ccc(N)cc3)(C(C)C)OC2=O)c(C(C)(C)C)cc1CO`, the result in experiment [1], in [4], in [5], in [7], in [8] and in experiment [9] was inactive. In addition, the AC50 in experiment [2] is 1.55 µM (active); in experiment [3] it was 57.6 µM (active); in experiment [6], 29.1 µM (active).

Regarding `C/C=C/c1ccc(OC)cc1`, the outcome in experiment [1], in experiment [2], in experiment [3], in experiment [4], in experiment [5] and in [6] was inactive. The compound was classed as inactive in experiment [7], in experiment [8] and in experiment [9].

In the case of `CCc1nc(N)nc(N)c1-c1ccc(Cl)cc1`, the AC50 in [1] was 46 µM (active); in experiment [3], 26.8 µM (active); in [4], 42.5 µM (active); in experiment [9], 100 µM (active). For the same compound, the call in experiment [2], in [5], in [6], in experiment [7] and in experiment [8] was inactive.

In the case of `CSc1ccc(Oc2ccc(S(N)(=O)=O)cc2CN(C)C)cc1C`, the compound was classed as inactive in experiment [1], in [3], in experiment [4], in experiment [5], in experiment [6] and in experiment [8]. Further, in experiment [9], the compound was classed as inactive. Further, the AC50 was 9.66 µM (active) in experiment [2], 23.4 µM (active) in experiment [7] and 55 µM (active) in experiment [10].

Turning to `CCOCCOCCO`, the compound was classed as inactive in experiment [1], in experiment [2], in [3], in [4], in experiment [5] and in experiment [6]. Also, the compound was classed as inactive in experiment [7], in [8], in experiment [9] and in experiment [10].

Regarding `CN(C)CCCN1c2ccccc2Sc2ccc(Cl)cc21`, the figures for the AC50 in experiment [1], in [7] and in experiment [10] were 15.9 µM (active), 6.99 µM (active) and 7.68 µM (active), respectively. The outcome in experiment [2], in [3], in experiment [4], in [5], in experiment [6] and in [8] was inactive. For the same compound, the result in experiment [9] was inactive.

As to `CC(=O)OC1CC(C)OC(C)O1` (stereo not drawn), the call in [1], in [2], in experiment [3], in experiment [4], in [5] and in [6] was inactive. In addition, the compound was classed as inactive in [7], in experiment [8], in experiment [9] and in [10].

Turning to `O=C1NC(=O)C(c2ccccc2)(c2ccccc2)N1`, the outcome in experiment [1], in experiment [2], in experiment [3], in [4], in experiment [5] and in experiment [6] was inactive. In addition, the compound was classed as inactive in experiment [7], in [8], in [9] and in experiment [10].

Regarding `CCC(C)N(C)C(=O)c1cc2ccccc2c(-c2ccccc2Cl)n1` (stereo not drawn), the AC50 in experiment [1] is 63 µM (active); in experiment [2], 0.135 µM (active); in experiment [3], 106 µM (active); in [4], 46.9 µM (active); in [9] it was 44.3 µM (active); in [10], 41.7 µM (active). In addition, the outcome in experiment [5], in experiment [6], in experiment [7] and in experiment [8] was inactive.

As for `O=Cc1ccccc1C=O`, the result in [1], in experiment [2], in [3], in experiment [4], in experiment [5] and in experiment [6] was inactive. The call in experiment [7], in experiment [8], in [9] and in experiment [10] was inactive.

With `NC(=Nc1ccccc1)Nc1ccccc1`, the AC50 was 34.6 µM (active) in [1], 29.5 µM (active) in experiment [4] and 6.54 µM (active) in experiment [10]. For the same compound, the result in [2], in experiment [3], in experiment [5], in experiment [6], in [7] and in experiment [8] was inactive. For the same compound, the result in experiment [9] was inactive.

Take `NC=O`: the outcome in experiment [1], in experiment [2], in experiment [3], in experiment [4], in [5] and in [6] was inactive. For the same compound, the call in [7], in experiment [8], in experiment [9] and in [10] was inactive.

On to `O=C(N[C@@H](c1ccccc1)[C@@H]1CCCCN1)c1cccc(C(F)(F)F)c1Cl`, for which the AC50 in experiment [1] is 33 µM (active); in experiment [2] it was 8.23 µM (active); in [5] it was 33 µM (active); in [6], 42.7 µM (active); in [7] it was 8.09 µM (active); in experiment [10], 16.6 µM (active). Further, the compound was called inactive in [3], in experiment [4], in [8] and in [9].

Consider `O=C(NS(=O)(=O)/C=C/c1cccs1)c1ccc(F)cc1Br`, for which the call in experiment [1], in [3], in [4], in [5], in experiment [6] and in experiment [7] was inactive. Also, the result in experiment [8] and in experiment [9] was inactive. Further, the AC50 was 13.7 µM (active) in experiment [2] and 11.4 µM (active) in [10].

With `O=[Si]=O`, the outcome in [1], in [2], in [3], in experiment [4], in experiment [5] and in [6] was inactive. The outcome in [7], in experiment [8], in experiment [9] and in experiment [10] was inactive.

For `O=C1O[C@H]([C@H](O)CO)C(O)=C1O`, the call in experiment [1], in experiment [2], in experiment [3], in experiment [4], in [5] and in experiment [6] was inactive. Moreover, the outcome in [7], in [8], in experiment [9] and in [10] was inactive.

Turning to `Oc1ccccc1O`, the compound was called inactive in experiment [1], in [2], in experiment [3], in experiment [5], in experiment [6] and in experiment [7]. Moreover, the result in [8], in experiment [9] and in experiment [10] was inactive. Also, in experiment [4], the AC50 is 23.2 µM (active).
